Laboratory results reported in PubChem BioAssay (Tox21).
Records with an inconclusive call do not appear. Calls of active or inactive are those of the source. Unless noted, calls follow the shape of the dose curve; as a rule, active = well fitted curve in the direction sought with a large enough effect in the repeat runs; inconclusive = weak or mixed curves; inactive = no such curve, though single readings can be large; an effect the other way counts as inactive or inconclusive. Where a SMILES comes first, the peptide text is derived from it.

Tests used:
[1] = qHTS assay to identify small molecule agonists of the vitamin D receptor (VDR) signaling pathway - cell viability counter screen (AID 743224); also: series mostly up to about 63 µM; nearly all actives have a fitted effect of over 50% in size
Method in brief: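 Cells: VDR-bla, 2,000/well, settled 4 h. Treatment: compounds in DMSO, 16 h, 37C/5% CO2. Readout: CellTiter-Glo luminescence after 30 min RT.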

[2] = qHTS assay to identify small molecule antagonists of the vitamin D receptor (VDR) signaling pathway - cell viability counter screen (AID 743225); also: nearly all actives have a fitted effect of over 50% in size
Method in brief: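 Cytotoxicity counter screen read by CellTiter-Glo luminescence (30 min, room temperature) in the same wells as the VDR-bla antagonist readout. HEK 293T VDR-UAS-bla cells had 16 h at 37C with compound and 3 nM (final) 1-alpha,25-dihydroxyvitamin D3, then 2 h with FRET substrate.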

[3] = qHTS assay to identify small molecule agonists of the NFkB signaling pathway (AID 1159509; active = well fitted curve in the direction sought with a large enough effect in the signal ratio in the repeat runs, not every such curve was filed as active; the % refers to the signal ratio; also: series mostly up to about 61 µM)
Method in brief: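 Pathway activation was measured in ME-180 cells stably expressing beta-lactamase under NF-kB response element control. Substrate cleavage was read as the 460/530 nm emission shift after 5 hr compound incubation.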

[4] = qHTS assay to identify small molecule agonists of the NFkB signaling pathway - cell viability counter screen (AID 1159515; calls by dose curve; also: series mostly up to about 61 µM; nearly all actives have a fitted effect of over 55% in size)
Method in brief: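 Cells are seeded (2,000 NFkB-bla ME-180 per well), rested overnight, and dosed with DMSO-dissolved compounds for 5 hr at 37 C. Viability is then read by CellTiter-Glo luminescence after 30 min at room temperature.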

[5] = qHTS assay to identify small molecule agonists of the endoplasmic reticulum stress response signaling pathway (AID 1159516; active = well fitted activation curve with a large enough effect in the signal ratio in the repeat runs, not every such curve was filed as active; the % refers to the signal ratio)
Method in brief: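 Cells are seeded at 1,500 per well and incubated overnight. Compounds in DMSO are added for 5 hr at 37 C, then beta-lactamase FRET substrate for 2 hr at room temperature, and fluorescence at 460 and 530 nm is measured.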

[6] = qHTS assay to identify small molecule agonists of the endoplasmic reticulum stress response signaling pathway - cell viability counter screen (AID 1159517; calls by dose curve;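 also: HeLa cells carrying an ER stress response element beta-lactamase reporter; series mostly up to about 61 µM; nearly all actives have a fitted effect of over 50% in size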)
Method in brief: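 ESRE-bla HeLa cells (1,500/well) were plated overnight at 37 C and exposed to compounds for 5 hr. After the 2 hr beta-lactamase substrate read, CellTiter-Glo went into the same wells, and luminescence was read after 30 min at room temperature.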

[7] = qHTS assay to identify small molecule antagonists of the retinoid-related orphan receptor gamma (ROR-gamma) signaling pathway - cell viability counter screen (AID 1159520); also: nearly all actives have a fitted effect of over 50% in size
Method in brief: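 Cytotoxicity was read from cellular ATP (CellTiter-Glo luminescence) after 16 hr at 37 C with 1 uM doxycycline induction. The inducer was added 2 hr after compound transfer to Tet-on ROR gamma CHO cells.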

[8] = target: Nuclear receptor ROR-gamma (Homo sapiens) (UniProt P51449); assay: qHTS assay to identify small molecule antagonists of the retinoid-related orphan receptor gamma (ROR-gamma) signaling pathway (AID 1159521)
Method in brief: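 Antagonist read-out: drop in luminescence (ONE-Glo) from an RORE-LUC reporter in CHO cells with doxycycline-inducible ROR-gamma; 2 hr compound pretreatment, 1 uM doxycycline, 16 hr incubation at 37 C.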

[9] = qHTS assay to identify small molecule agonists of the AP-1 signaling pathway - cell viability counter screen (AID 1159525; calls by dose curve; also: nearly all actives have a fitted effect of over 55% in size)
Method in brief: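 Intracellular ATP by Cell Titer Glo luminescence (30 min, RT) in the same ME-180 AP-1-bla wells after the 5 h compound exposure at 37 °C. Normalised to tetra n-octyl ammonium bromide and DMSO controls.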

[10] = qHTS assay to identify small molecule agonists of the AP-1 signaling pathway (AID 1159526; calls by dose curve)
[11] = target: Retinoic acid receptor RXR-alpha (Homo sapiens) (UniProt P19793); assay: qHTS assay to identify small molecule agonists of the RXR signaling pathway (AID 1159527; calls by dose curve; also: nearly all actives have a fitted effect of over 35% in size)
Chain of Retinoic acid receptor RXR-alpha (Homo sapiens) (P19793 whole entry, looked up): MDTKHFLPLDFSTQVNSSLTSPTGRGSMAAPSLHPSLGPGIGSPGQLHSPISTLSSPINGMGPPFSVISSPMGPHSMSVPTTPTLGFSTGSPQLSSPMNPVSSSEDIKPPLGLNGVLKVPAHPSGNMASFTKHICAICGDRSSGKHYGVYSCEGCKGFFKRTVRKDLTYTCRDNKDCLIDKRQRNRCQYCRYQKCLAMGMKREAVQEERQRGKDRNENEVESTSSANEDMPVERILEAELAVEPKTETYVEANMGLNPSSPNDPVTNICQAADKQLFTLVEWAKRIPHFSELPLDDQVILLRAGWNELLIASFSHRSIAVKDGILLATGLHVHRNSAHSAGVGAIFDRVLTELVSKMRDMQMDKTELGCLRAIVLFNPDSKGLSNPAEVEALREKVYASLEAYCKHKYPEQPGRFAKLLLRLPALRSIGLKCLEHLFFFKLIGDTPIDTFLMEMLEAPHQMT
Method in brief: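 Agonist-mode beta-lactamase reporter assay: HEK 293T RXR-alpha-UAS-bla cells treated 16 hr at 37 C with compounds, 9-cis retinoic acid as positive control. LiveBLAzer FRET substrate, 405 nm excitation, 460/530 nm emission.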

[12] = qHTS assay to identify small molecule agonists of the RXR signaling pathway - cell viability counter screen (AID 1159529)
Method in brief: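 CellTiter-Glo luminescence gave viability in the wells also read for beta-lactamase. Cells (RXR-alpha-UAS-bla HEK 293T, 2% charcoal-stripped FBS medium) had 5 hr plating, then 16 hr compound exposure at 37 C; tetraoctyl ammonium bromide served as positive control.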

[13] = qHTS assay to identify small molecule antagonists of the retinoid acid receptor (RAR) signaling pathway - cell viability counter screen (AID 1159551); also: nearly all actives have a fitted effect of over 35% in size
Method in brief: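 Cells (C3RL4) are plated, incubated overnight, dosed with compound in DMSO, then given retinol at 1 uM final. After 6 h at 37 C, CellTiter-Glo is added and luminescence read following 30 min at room temperature.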

[14] = qHTS assay to identify small molecule antagonists of the retinoic acid receptor (RAR) signaling pathway (AID 1159552; also: nearly all actives have a fitted effect of over 50% in size)
Method in brief: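 Luminescent RARE reporter read-out in C3RL4 cells: 6 hr co-treatment at 37 C of test compounds with retinol at 1 uM final. Cells plated overnight beforehand; luciferase reagent incubated 30 min at room temperature before reading.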

[15] = qHTS assay to identify small molecule agonists of the retinoic acid receptor (RAR) signaling pathway (AID 1159553)
Method in brief: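 Seed C3RL4 reporter cells at 1,000 per well and incubate overnight at 37 C. Add compounds in DMSO, incubate 6 hr. Add luciferase reagent, wait 30 min at room temperature, read luminescence.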

[16] = qHTS assay to identify small molecule antagonists of the estrogen related receptor (ERR) signaling pathway from Tox21 library - cell viability counter screen (AID 1224834); also: nearly all actives have a fitted effect of over 30% in size
Method in brief: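 ERR cells, 2,000/well; 6 h settle at 37 C/5% CO2; pin-tool compound transfer in DMSO; 17.5 h at 37 C; CellTiter-Fluor, 30 min; fluorescence intensity.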

[17] = target: Luciferin 4-monooxygenase (Photinus pyralis) (UniProt P08659); assay: qHTS assay to identify small molecule inhibitors of firefly luciferase (AID 1224835); also: series mostly up to about 120 µM; nearly all actives have a fitted effect of over 25% in size
Chain of Luciferin 4-monooxygenase (Photinus pyralis) (P08659 whole entry, looked up): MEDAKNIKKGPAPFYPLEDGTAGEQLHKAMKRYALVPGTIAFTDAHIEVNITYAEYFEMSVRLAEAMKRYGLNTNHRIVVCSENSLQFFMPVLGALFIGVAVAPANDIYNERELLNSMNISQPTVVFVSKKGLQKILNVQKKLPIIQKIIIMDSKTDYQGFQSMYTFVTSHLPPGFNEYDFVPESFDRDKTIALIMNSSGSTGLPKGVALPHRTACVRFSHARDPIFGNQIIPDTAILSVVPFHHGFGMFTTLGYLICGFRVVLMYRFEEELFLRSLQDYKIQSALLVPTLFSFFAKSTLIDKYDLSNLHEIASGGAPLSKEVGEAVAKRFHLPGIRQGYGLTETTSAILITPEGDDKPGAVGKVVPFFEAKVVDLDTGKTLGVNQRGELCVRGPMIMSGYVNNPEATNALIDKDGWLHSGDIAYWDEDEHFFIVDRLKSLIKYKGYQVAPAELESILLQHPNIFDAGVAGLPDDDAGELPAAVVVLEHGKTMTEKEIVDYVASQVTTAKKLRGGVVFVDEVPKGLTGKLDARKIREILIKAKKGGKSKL
Method in brief: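 Inhibition of purified Photinus luciferase is measured by luminescence. Substrate levels (D-luciferin, ATP) sit at their KM values. Each compound is tested in a concentration series.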

[18] = qHTS assay to identify small molecule agonists of the constitutive androstane receptor (CAR) signaling pathway - cell viability counter screen (AID 1224836); also: series mostly up to about 92 µM; nearly all actives have a fitted effect of over 45% in size
Method in brief: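 Cell viability multiplexed with the CAR agonist screen: CellTiter-Fluor fluorescence after 23 hr at 37 C. HepG2-CYP2B6-hCAR cells got compounds at 15 concentrations with PK11195 at 0.75 uM final.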

[19] = qHTS assay to identify small molecule antagonists of the constitutive androstane receptor (CAR) signaling pathway - cell viability counter screen (AID 1224837); also: series mostly up to about 92 µM; nearly all actives have a fitted effect of over 45% in size
Method in brief: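 Viability was measured with CellTiter-Fluor in a HepG2 line carrying stably transfected hCAR and a CYP2B6-2.2kb construct. Cells were exposed for 23 hr at 37 C to 15 compound concentrations with 50 nM CITCO as agonist.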

[20] = target: Nuclear receptor subfamily 1 group I member 3 (Homo sapiens) (UniProt Q14994); assay: qHTS assay to identify small molecule antagonists of the constitutive androstane receptor (CAR) signaling pathway (AID 1224838);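 also: HepG2 cells stably expressing hCAR with CYP2B6 luciferase reporter stimulated by CITCO; nearly all actives have a fitted effect of over 40% in size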; also: potency is read from the fitted curve at half-maximal effect
Chain of Nuclear receptor subfamily 1 group I member 3 (Homo sapiens) (Q14994 whole entry, looked up): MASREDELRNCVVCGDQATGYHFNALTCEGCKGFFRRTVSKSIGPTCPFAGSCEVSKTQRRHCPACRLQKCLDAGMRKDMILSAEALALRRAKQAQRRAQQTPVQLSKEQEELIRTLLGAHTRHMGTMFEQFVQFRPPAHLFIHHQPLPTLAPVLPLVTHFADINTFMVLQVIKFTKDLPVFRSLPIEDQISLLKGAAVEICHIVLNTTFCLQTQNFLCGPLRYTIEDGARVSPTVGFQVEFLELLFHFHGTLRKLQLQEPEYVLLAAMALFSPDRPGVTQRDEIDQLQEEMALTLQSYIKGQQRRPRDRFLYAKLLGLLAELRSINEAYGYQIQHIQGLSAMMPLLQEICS
Method in brief: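 Antagonist mode used CITCO at a final 50 nM to activate CAR in human hepatoma HepG2 cells carrying stable hCAR and a 2.2 kb CYP2B6 promoter-luciferase construct. Compounds were tested at 15 concentrations over 24 h, with luminescence as the end point.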

Measured: Potency

CCCCOCC(C)O (stereo not given)
inactive: [1] | [2] | [3] | [4] | [5] | [6] | [7] | [8] | [9] | [10] | [11] | [12] | [13] | [14] | [15] | [16] | [17] | [18] | [19] | [20]

C=CCCCC
inactive: [1] | [2] | [3] | [4] | [5] | [6] | [7] | [8] | [9] | [10] | [11] | [12] | [13] | [14] | [15] | [16] | [17] | [18] | [19] | [20]

COc1cc(/C=C/C(N)=O)cc(OC)c1OC
inactive: [1] | [2] | [3] | [4] | [5] | [6] | [7] | [8] | [9] | [10] | [11] | [12] | [13] | [14] | [15] | [16] | [17] | [18] | [19] | [20]

COc1ccc2c(c1)c1c3n2CCN(C)C3=NCC1
inactive: [1] | [2] | [3] | [4] | [5] | [6] | [7] | [8] | [9] | [10] | [11] | [12] | [13] | [14] | [15] | [16] | [17] | [18] | [19] | [20]

CC(=O)O[Si](C)(OC(C)=O)OC(C)=O
inactive: [1] | [2] | [3] | [4] | [5] | [6] | [7] | [8] | [9] | [10] | [11] | [12] | [13] | [14] | [15] | [16] | [17] | [18] | [19] | [20]

Cc1ncc([N+](=O)[O-])n1CC(C)O (stereo not given)
inactive: [1] | [2] | [3] | [4] | [5] | [6] | [7] | [8] | [9] | [10] | [11] | [12] | [13] | [14] | [15] | [16] | [17] | [18] | [19] | [20]

CCCCOCCOC(=O)COc1ccc(Cl)cc1Cl
inactive: [1] | [2] | [3] | [4] | [5] | [6] | [7] | [8] | [9] | [10] | [11] | [12] | [13] | [14] | [15] | [16] | [17] | [18] | [19] | [20]

CC(C)[C@H]1CC[C@H](C)C[C@@H]1O
inactive: [1] | [2] | [3] | [4] | [5] | [6] | [7] | [8] | [9] | [10] | [11] | [12] | [13] | [14] | [15] | [16] | [17] | [18] | [19] | [20]

O=C(O)CONC(=O)c1ccccc1
inactive: [1] | [2] | [3] | [4] | [5] | [6] | [7] | [8] | [9] | [10] | [11] | [12] | [13] | [14] | [15] | [16] | [17] | [18] | [19] | [20]

N#CCC(=O)NN
inactive: [1] | [2] | [3] | [4] | [5] | [6] | [7] | [8] | [9] | [10] | [11] | [12] | [13] | [14] | [15] | [16] | [17] | [18] | [19] | [20]

CC(O)COC(C)(C)C (stereo not given)
inactive: [1] | [2] | [3] | [4] | [5] | [6] | [7] | [8] | [9] | [10] | [11] | [12] | [13] | [14] | [15] | [16] | [17] | [18] | [19] | [20]

CC(=O)O[C@@H]1CC2CCC1(C)C2(C)C (stereo not given in full)
inactive: [1] | [2] | [3] | [4] | [5] | [6] | [7] | [8] | [9] | [10] | [11] | [12] | [13] | [14] | [15] | [16] | [17] | [18] | [19] | [20]

C=C(C)c1cccc(C(C)(C)N=C=O)c1
active: [20] 7.7 µM
inactive: [1] | [2] | [3] | [4] | [5] | [6] | [7] | [8] | [9] | [10] | [11] | [12] | [13] | [14] | [15] | [16] | [17] | [18] | [19]

CC(=O)N[C@@H](CO)C(=O)N[C@@H](CC(=O)O)C(=O)N[C@@H](CCCCN)C(=O)N1CCC[C@H]1C(=O)O (Ac-SDKP-OH)
inactive: [1] | [2] | [3] | [4] | [5] | [6] | [7] | [8] | [9] | [10] | [11] | [12] | [13] | [14] | [15] | [16] | [17] | [18] | [19] | [20]
